An excerpt weighted towards active compounds, which were near 3.1% of everything screened.
EPAC1 ag val = Validation qHTS for agonist of cAMP-regulated guanine nucleotide exchange factor 3 (EPAC1); EPAC1 Rap1b BODIPY-GDP exchange, fluorescence; Rap guanine nucleotide exchange factor 3 (Homo sapiens), O95398; hit rate 1% among 16,000; Potency, µM, without a hit: max response, positive = active, hits mostly activators; AID 1645883, 2021; note: nearly all actives have a fitted effect of over 70% in size
Target sequence (O95398 whole entry, looked up): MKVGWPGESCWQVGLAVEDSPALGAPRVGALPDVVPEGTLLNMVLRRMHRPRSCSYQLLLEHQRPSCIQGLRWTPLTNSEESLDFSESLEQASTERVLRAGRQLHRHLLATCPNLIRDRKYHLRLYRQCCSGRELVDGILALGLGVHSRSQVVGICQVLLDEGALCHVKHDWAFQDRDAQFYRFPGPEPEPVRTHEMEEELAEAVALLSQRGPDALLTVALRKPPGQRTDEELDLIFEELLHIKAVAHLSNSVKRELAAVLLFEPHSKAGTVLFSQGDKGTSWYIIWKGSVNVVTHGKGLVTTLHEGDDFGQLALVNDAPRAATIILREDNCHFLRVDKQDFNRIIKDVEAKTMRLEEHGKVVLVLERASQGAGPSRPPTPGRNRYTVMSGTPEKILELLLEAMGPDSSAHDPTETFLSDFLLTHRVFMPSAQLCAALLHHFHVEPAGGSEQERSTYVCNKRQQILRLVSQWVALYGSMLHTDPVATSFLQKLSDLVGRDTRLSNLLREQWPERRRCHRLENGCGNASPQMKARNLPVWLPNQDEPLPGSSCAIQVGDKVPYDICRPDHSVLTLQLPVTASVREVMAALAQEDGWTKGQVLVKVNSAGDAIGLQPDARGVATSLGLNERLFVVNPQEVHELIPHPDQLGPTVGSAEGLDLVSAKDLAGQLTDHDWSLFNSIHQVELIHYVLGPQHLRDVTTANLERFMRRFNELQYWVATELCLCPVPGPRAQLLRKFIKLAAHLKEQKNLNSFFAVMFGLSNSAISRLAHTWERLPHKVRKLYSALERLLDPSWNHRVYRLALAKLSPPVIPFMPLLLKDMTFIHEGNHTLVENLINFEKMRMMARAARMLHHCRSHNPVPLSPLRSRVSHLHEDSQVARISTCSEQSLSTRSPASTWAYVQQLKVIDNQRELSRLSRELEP
EPAC2 ant val = Validation qHTS for antagonist of cAMP-regulated guanine nucleotide exchange factor 4 (EPAC2) | Rap guanine nucleotide exchange factor 4 (Homo sapiens), Q8WZA2 | EPAC2 Rap1B BODIPY-GDP exchange, fluorescence | Potency, µM (titrated, usually from 112 µM), inactives show at the highest dose activity, negative = inhibition, most hits filed as inhibitors | hit rate 1.7% among 16,000 | AID 1645886, 2021;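 note: 100% = activation by cAMP agonist control; nearly all actives have a fitted effect of over 40% in size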
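Normalized against a 6.5 mM cAMP agonist control, compounds were tested on 100 nM EPAC2 exchanging Rap1B-bound BODIPY-GDP (250 nM) for 50 uM GDP. Fluorescence drop (ex 480, em 540 nm) was tracked at room temperature over 30 min at 5-min intervals.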
Numbers without * were called inactive; i = inactive; ? = inconclusive; · = not tested or not shown; ! = a repeat was not active; [ ] = remark or other dose. Calls come from the whole dose curve; as a rule, active = well fitted curve in the direction sought with a large enough effect; inconclusive = small, poorly fitted or top-dose-only effect, or another doubt; inactive = no such curve, though single readings can be large; an effect the other way counts as inactive or inconclusive. Unless noted, % is set by controls: 0 for no effect and ±100 for the full control effect; potency is the fitted concentration of half-maximal effect.

SMILES	EPAC1 ag val	EPAC2 ant val
CC(O)(COc1ccccc1)c1ccc2c(c1)CN(Cc1cccn1-c1ccccn1)CCO2 (stereo not drawn)	-5.5%	-15.9%
CC(=O)OC1CCC2(C)C(CCC3(C)C2C(=O)C=C2C4CC(C)(C(=O)OCCN5CCCCC5)CCC4(C)CCC23C)C1(C)C (stereo not drawn)	-10.5%	-11.7%
CN1CCC(CN2c3ccccc3Sc3ccccc32)C1 (stereo not drawn)	-40.2%	6.6%
COc1ccc(O)c(CN2CCC3(CC2)c2ccccc2[C@@H](NC(=O)c2cccc(F)c2)[C@@H]3OC)c1	19.5%	-3.1%
CN(C)c1ccc(/C=C/c2cc(N(C)C)nc3ccccc23)cc1	-14.8%	?
CC(C)N1CCN(c2ccc(OC[C@H]3CO[C@](Cn4cncn4)(c4ccc(Cl)cc4Cl)O3)cc2)CC1	-3.4%	-7.5%[56.6 µM]
COc1ccccc1C1CN(Cc2cccc(C)n2)Cc2ccccc2O1 (stereo not drawn)	14.7%	?
COc1ccc(C(=O)N2CCC[C@@]3(CCN(Cc4cc(C(F)(F)F)cc(C(F)(F)F)c4)C3)C2)cc1	-109.0%	14.1µM*
Cc1noc(C)c1-c1nc(N2CCOCC2)c2ccccc2n1	-31.1%	1.8%
COc1ccc(-c2nc3cc(F)ccc3cc2CN(C(=O)c2cccc(OC)c2)C2CC2)cc1	-1.1%	1.2%
COc1cc2cc3c4c(cc(OC)c(OC)c4c2cc1OC)CCN3C	?	50.1µM*
CC1(C)[C@@H](O)CC[C@]2(C)[C@H]3C(=O)C=C4[C@@H]5C[C@@](C)(C(=O)O)CC[C@]5(C)CC[C@@]4(C)[C@]3(C)CC[C@@H]12	20.1%	1.58µM*
CCCC(=O)OC[C@@H](OC(=O)CCC)[C@@H](OC(=O)CCC)[C@H](Cn1c2nc(=O)[nH]c(=O)c-2nc2cc(C)c(C)cc21)OC(=O)CCC	?	119.0%
CCC(=O)OC1CCC2C3CCc4cc(O)ccc4C3CC[C@]12C (stereo partly drawn)	5.2%	39.8µM*
COCCn1c(=O)c(-c2ccc(F)cc2)nc2cnc(Nc3cccc(OC)c3)nc21	22.3%	-10.4%
Cc1occc1C(=O)Nc1cccc(-c2nc(CNC(=O)c3cccc(C#CC(C)(C)O)c3)c(C)o2)c1	-4.6%	-18.1%
CC(C)(C)NC(=O)[C@H]1CN(Cc2cccnc2)CCN1C[C@@H](O)C[C@@H](Cc1ccccc1)C(=O)N[C@H]1c2ccccc2C[C@H]1O	-53.7%	25.1µM*
Nc1ccc2cc3ccc(N)cc3nc2c1	100µM*	i
Brc1c(Br)c(Br)c2[nH]cnc2c1Br	-9.0%	-1.3%
CC1CS(=O)(=O)CCN1/N=C/c1ccc([N+](=O)[O-])o1 (stereo not drawn)	-19.4%	10.3%[56.6 µM]
N#CCCn1c(=O)c(-c2ccccc2)nc2cnc(Nc3ccccc3)nc21	22.5%	-19.4%
COCCOC(=O)C1=C(C)NC(C)=C(C(=O)OC(C)C)[C@@H]1c1cccc([N+](=O)[O-])c1	-0.4%	50.1µM*
OC1(c2cccnc2)CCN(Cc2ccc3c(c2)CN(Cc2cccc(C(F)(F)F)c2)CCO3)CC1	18.1%	-28.9%
CC(=O)N[C@@H](CSC/C=C(\C)CCC=C(C)C)C(=O)O	-7.8%	-14.1%[11.4 µM]
CC(C)(C)CC(=O)OCC(=O)[C@@]12OC(C)(C)O[C@@H]1C[C@H]1[C@@H]3CCC4=CC(=O)C=C[C@]4(C)[C@@]3(F)[C@@H](O)C[C@@]12C	18.0%	1.4%
SMILES	EPAC1 ag val	EPAC2 ant val
CCC(=O)O[C@H]1CC[C@H]2[C@@H]3CCc4cc(O)ccc4[C@H]3CC[C@]12C	-159.6%	50.1µM*
O=c1c(-c2cc(F)cc(F)c2)nc2cnc(N3CCOCC3)nc2n1Cc1cccs1	-30.4%	-1.9%
Cc1oc(-c2cccc(NC(=O)c3ccccn3)c2)nc1CNC(=O)C#Cc1ccccc1	3.3%	-2.7%
O=C(OCCOCCO)c1ccccc1Nc1cccc(C(F)(F)F)c1	-7.8%	-19.8%[56.6 µM]
COc1ccc(CNC(=O)C[C@H]2C(=O)N(Cc3ccc(OC)cc3)C[C@@H]2Cc2ccccc2)cc1	2.1%	?
CN1CCN(c2ncc3nc(-c4cccs4)c(=O)n(Cc4cccs4)c3n2)CC1	-12.1%	4.1%
Cc1nn(C)cc1CNc1nc(C)c(-c2ccn(CC3COc4ccccc4O3)n2)s1 (stereo not drawn)	1.1%	?
COc1cccc(Nc2ncc3nc(-c4cc(F)cc(F)c4)c(=O)n(C4CC4)c3n2)c1	100µM*	-5.9%
C#C[C@@]1(O)CCC2C3CCC4=CC(=O)CCC4C3CC[C@@]21CC (stereo partly drawn)	9.5%	-20.9%
COCCN(C)C(=O)c1cnn(-c2ncc3c(n2)-c2ccccc2CC3)c1C	-13.4%	3.5%
COCCn1c(=O)c(-c2cccc(C#N)c2)nc2cnc(Nc3ccccc3)nc21	112µM*	9.9%
C[C@]12CC[C@@H]3c4ccc(O)cc4CC[C@H]3[C@@H]1CC[C@@H]2OC(=O)CCC1CCCC1	?	-6.0%
O=c1c(-c2cc(F)cc(F)c2)nc2cnc(N3CCNCC3)nc2n1Cc1cccs1	?	44.7µM*
COCCn1c(=O)c(-c2ccc(OC)cc2)nc2cnc(Nc3ccccc3)nc21	-18.8%	-17.9%
O=C(CCN1CCN(CCO)CC1)N1c2ccccc2Sc2ccc(C(F)(F)F)cc21	13.3%	6.6%
COc1cccc(-c2nc(NCc3ccc(OC)cc3OC)c3ccccc3n2)c1	?	-21.1%
COc1ncc2ncc(=O)n(Cc3cccs3)c2n1	2.6%	-21.3%
COc1ccc(CNc2nc(-c3ccc4c(c3)OCO4)nc3ccccc23)c(OC)c1	112µM*	-14.8%
COCCn1c(=O)c(-c2cccs2)nc2cnc(N3CCOCC3)nc21	112µM*	15.3%
C[C@@]12CCC3c4ccc(O)cc4CCC3C1CCC2O (stereo partly drawn)	10.4%	-19.9%
C[C@@H](O)[C@H]1C(=O)N2C(C(=O)[O-])=C(SC3Cn4cnc[n+]4C3)[C@H](C)[C@H]12 (stereo partly drawn)	-0.9%	1.1%
C=C1CC2C3CCC4=CC(=O)C=C[C@]4(C)[C@@]3(F)[C@@H](O)C[C@]2(C)[C@@]1(O)C(=O)COC(C)=O (stereo partly drawn)	16.0%	4.8%
CN1CCN(CCCN2c3ccccc3Sc3ccc(C(F)(F)F)cc32)CC1	-1.9%	56.2µM*!
Cc1ccc(C(=O)Nc2cccc(-c3nc(CNC(=O)c4ccc(F)cc4Cl)c(C)o3)c2)s1	14.8%	-9.7%
CC1(C)CC[C@]2(C(=O)O)CC[C@@]3(C)C(=CCC4[C@@]5(C)CCC(O)C(C)(C)C5CC[C@@]43C)C2C1 (stereo partly drawn)	-49.8%	-14.1%
SMILES	EPAC1 ag val	EPAC2 ant val
CC(C)(C=O)Cc1cc(C(C)(C)C)c(O)c(C(C)(C)C)c1	4.8%	?
COCCC(=O)NCC1Cc2cc(Cl)cc(-c3ccc4[nH]ccc4c3)c2O1 (stereo not drawn)	-10.0%	-23.0%
c1ccc(-c2onc(-c3ccco3)c2-c2ccc3[nH]ccc3c2)cc1	112µM*	?
CC(=O)N1CCN(c2ccc(OCC3CO[C@@](Cn4ccnc4)(c4ccc(Cl)cc4Cl)O3)cc2)CC1 (stereo partly drawn)	?	35.5µM*
O=C1NC(=O)/C(=C/c2ccc3nccnc3c2)S1	-7.9%	-11.7%
O=C(Nc1ccc(Cl)cc1)Nc1ccc(Cl)c(Cl)c1	-3.6%	?

Source: PubChem BioAssay (National Center for Advancing Translational Sciences (NCATS))
